Tests used:
Assay in all cases: PBM; 200 nM protein, PBS
Conditions in all cases: dsDNA, one strand shown
HOXA4 [1] = biological target: HOXA4 (Homo sapiens, UniProt Q00056 201-287, W262R)
HOXB6 [2] = biological target: HOXB6 (Homo sapiens, UniProt P17509 132-218, K202E)
HOXA4 [3] = biological target: HOXA4 (Homo sapiens, UniProt Q00056 201-287)
HOXB6 [4] = biological target: HOXB6 (Homo sapiens, UniProt P17509 132-218)
HOXA4 [5] = biological target: HOXA4 (Homo sapiens, UniProt Q00056 201-287, R217L)
Sequence of HOXA4 (Homo sapiens, UniProt Q00056 201-287, R217L) (Q00056 201-287 R217L): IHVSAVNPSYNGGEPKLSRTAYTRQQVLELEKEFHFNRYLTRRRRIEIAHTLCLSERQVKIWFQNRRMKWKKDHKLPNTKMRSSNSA

ALX3 [6] = biological target: ALX3 (Homo sapiens, UniProt O95076 139-225, N203Q)
Sequence of ALX3 (Homo sapiens, UniProt O95076 139-225, N203Q) (O95076 139-225 N203Q): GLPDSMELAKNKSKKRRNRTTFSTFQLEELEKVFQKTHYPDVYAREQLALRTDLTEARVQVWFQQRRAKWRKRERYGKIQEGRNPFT

ALX3 [7] = biological target: ALX3 (Homo sapiens, UniProt O95076 139-225)
Sequence of ALX3 (Homo sapiens, UniProt O95076 139-225) (O95076 139-225): as the sequence (O95076 139-225 N203Q) above, with Q65N counted along it

ALX3 [8] = biological target: ALX3 (Homo sapiens, UniProt O95076 139-225, L168Q)
Sequence of ALX3 (Homo sapiens, UniProt O95076 139-225, L168Q) (O95076 139-225 L168Q): as the sequence (O95076 139-225 N203Q) above, with L30Q, Q65N counted along it

ALX3 [9] = biological target: ALX3 (Homo sapiens, UniProt O95076 139-225, L168V)
Sequence of ALX3 (Homo sapiens, UniProt O95076 139-225, L168V) (O95076 139-225 L168V): as the sequence (O95076 139-225 N203Q) above, with L30V, Q65N counted along it

HOXA4 [10] = biological target: HOXA4 (Homo sapiens, UniProt Q00056 201-287, W262F)
Sequence of HOXA4 (Homo sapiens, UniProt Q00056 201-287, W262F) (Q00056 201-287 W262F): as the sequence (Q00056 201-287 R217L) above, with L17R, W62F counted along it

ALX3 [11] = biological target: ALX3 (Homo sapiens, UniProt O95076 139-225, N203S)
Sequence of ALX3 (Homo sapiens, UniProt O95076 139-225, N203S) (O95076 139-225 N203S): as the sequence (O95076 139-225 N203Q) above, with Q65S counted along it

HOXA2 [12] = biological target: HOXA2 (Homo sapiens, UniProt O43364 129-215, R185T)
Sequence of HOXA2 (Homo sapiens, UniProt O43364 129-215, R185T) (O43364 129-215 R185T): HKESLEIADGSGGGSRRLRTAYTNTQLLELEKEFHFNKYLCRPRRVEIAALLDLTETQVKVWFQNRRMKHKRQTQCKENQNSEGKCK

HOXA2 [13] = biological target: HOXA2 (Homo sapiens, UniProt O43364 129-215, R185K)
Sequence of HOXA2 (Homo sapiens, UniProt O43364 129-215, R185K) (O43364 129-215 R185K): as the sequence (O43364 129-215 R185T) above, with T57K counted along it

VAX1 [14] = biological target: VAX1 (Homo sapiens, UniProt Q5SQQ9 86-172)
Sequence of VAX1 (Homo sapiens, UniProt Q5SQQ9 86-172) (Q5SQQ9 86-172): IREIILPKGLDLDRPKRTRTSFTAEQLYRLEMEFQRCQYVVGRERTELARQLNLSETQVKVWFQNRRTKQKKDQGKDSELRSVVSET

VAX1 [15] = biological target: VAX1 (Homo sapiens, UniProt Q5SQQ9 86-172, T142I)
Sequence of VAX1 (Homo sapiens, UniProt Q5SQQ9 86-172, T142I) (Q5SQQ9 86-172 T142I): as the sequence (Q5SQQ9 86-172) above, with T57I counted along it

HOXA2 [16] = biological target: HOXA2 (Homo sapiens, UniProt O43364 129-215, Y150S)
Sequence of HOXA2 (Homo sapiens, UniProt O43364 129-215, Y150S) (O43364 129-215 Y150S): as the sequence (O43364 129-215 R185T) above, with Y22S, T57R counted along it

HOXA2 [17] = biological target: HOXA2 (Homo sapiens, UniProt O43364 129-215)
Sequence of HOXA2 (Homo sapiens, UniProt O43364 129-215) (O43364 129-215): as the sequence (O43364 129-215 R185T) above, with T57R counted along it

VAX1 [18] = biological target: VAX1 (Homo sapiens, UniProt Q5SQQ9 86-172, K157R)
Sequence of VAX1 (Homo sapiens, UniProt Q5SQQ9 86-172, K157R) (Q5SQQ9 86-172 K157R): as the sequence (Q5SQQ9 86-172) above, with K72R counted along it

NKX2-6 = biological target: T1, NKX2-6 (Homo sapiens, UniProt A6NCS4 118-204, R150C)
T1 sequence: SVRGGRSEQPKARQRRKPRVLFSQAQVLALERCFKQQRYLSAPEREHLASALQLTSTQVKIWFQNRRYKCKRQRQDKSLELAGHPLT

Sequence of HOXA4 (Homo sapiens, UniProt Q00056 201-287, W262R) (Q00056 201-287 W262R): as the sequence (Q00056 201-287 R217L) above, with L17R, W62R counted along it
Sequence of HOXA4 (Homo sapiens, UniProt Q00056 201-287) (Q00056 201-287): as the sequence (Q00056 201-287 R217L) above, with L17R counted along it
Sequence of HOXB6 (Homo sapiens, UniProt P17509 132-218, K202E) (P17509 132-218 K202E): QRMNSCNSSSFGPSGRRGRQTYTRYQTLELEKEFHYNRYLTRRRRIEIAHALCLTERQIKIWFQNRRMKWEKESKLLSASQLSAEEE
Sequence of HOXB6 (Homo sapiens, UniProt P17509 132-218) (P17509 132-218): as the sequence (P17509 132-218 K202E) above, with E71K counted along it

Sequence: ATCATAAG
- binding signal (HOXA4 [1]): 10.4 upbm affinity estimate (log intensity, higher = more binding, comparable within an allelic series)
- binding signal (HOXB6 [2]): 9.66 upbm affinity estimate (log intensity, higher = more binding, comparable within an allelic series)
- binding signal (HOXA4 [3]): 11.8 upbm affinity estimate (log intensity, higher = more binding, comparable within an allelic series)
- binding signal (HOXB6 [4]): 10.3 upbm affinity estimate (log intensity, higher = more binding, comparable within an allelic series)

Sequence: CCGGCTCC
- binding signal (HOXA4 [1]): 9.74 upbm affinity estimate (log intensity, higher = more binding, comparable within an allelic series)
- binding signal (HOXA4 [5]): 9.52 upbm affinity estimate (log intensity, higher = more binding, comparable within an allelic series)
- binding signal (ALX3 [6]): 7.7 upbm affinity estimate (log intensity, higher = more binding, comparable within an allelic series)
- binding signal (HOXA4 [3]): 9.48 upbm affinity estimate (log intensity, higher = more binding, comparable within an allelic series)
- binding signal (ALX3 [7]): 7.5 upbm affinity estimate (log intensity, higher = more binding, comparable within an allelic series)
- binding signal (ALX3 [8]): 7.65 upbm affinity estimate (log intensity, higher = more binding, comparable within an allelic series)
- binding signal (ALX3 [9]): 7.64 upbm affinity estimate (log intensity, higher = more binding, comparable within an allelic series)
- binding signal (HOXA4 [10]): 9.75 upbm affinity estimate (log intensity, higher = more binding, comparable within an allelic series)
- binding signal (ALX3 [11]): 7.7 upbm affinity estimate (log intensity, higher = more binding, comparable within an allelic series)

Sequence: ACGTTAAT
- binding signal (HOXA4 [1]): 10.6 upbm affinity estimate (log intensity, higher = more binding, comparable within an allelic series)
- binding signal (HOXA4 [5]): 11.6 upbm affinity estimate (log intensity, higher = more binding, comparable within an allelic series)
- binding signal (HOXA4 [3]): 12.9 upbm affinity estimate (log intensity, higher = more binding, comparable within an allelic series)
- binding signal (HOXA4 [10]): 11 upbm affinity estimate (log intensity, higher = more binding, comparable within an allelic series)

Sequence: ATAATGAG
- binding signal (HOXA4 [1]): 10.5 upbm affinity estimate (log intensity, higher = more binding, comparable within an allelic series)
- binding signal (HOXA2 [12]): 12.5 upbm affinity estimate (log intensity, higher = more binding, comparable within an allelic series)
- binding signal (HOXA4 [5]): 11.8 upbm affinity estimate (log intensity, higher = more binding, comparable within an allelic series)
- binding signal (HOXA2 [13]): 13.2 upbm affinity estimate (log intensity, higher = more binding, comparable within an allelic series)
- binding signal (HOXA4 [3]): 13.6 upbm affinity estimate (log intensity, higher = more binding, comparable within an allelic series)
- binding signal (VAX1 [14]): 12.8 upbm affinity estimate (log intensity, higher = more binding, comparable within an allelic series)
- binding signal (VAX1 [15]): 12.6 upbm affinity estimate (log intensity, higher = more binding, comparable within an allelic series)
- binding signal (HOXA2 [16]): 10.8 upbm affinity estimate (log intensity, higher = more binding, comparable within an allelic series)
- binding signal (HOXA4 [10]): 11.2 upbm affinity estimate (log intensity, higher = more binding, comparable within an allelic series)
- binding signal (HOXA2 [17]): 12.3 upbm affinity estimate (log intensity, higher = more binding, comparable within an allelic series)
- binding signal (VAX1 [18]): 12.5 upbm affinity estimate (log intensity, higher = more binding, comparable within an allelic series)

Sequence: CCTCGTCC
- binding signal (HOXA4 [1]): 9.94 upbm affinity estimate (log intensity, higher = more binding, comparable within an allelic series)
- binding signal (HOXA4 [5]): 9.95 upbm affinity estimate (log intensity, higher = more binding, comparable within an allelic series)
- binding signal (HOXA4 [3]): 9.86 upbm affinity estimate (log intensity, higher = more binding, comparable within an allelic series)
- binding signal (HOXA4 [10]): 9.98 upbm affinity estimate (log intensity, higher = more binding, comparable within an allelic series)

Sequence: AGGGACGG
- binding signal (HOXA4 [1]): 9.81 upbm affinity estimate (log intensity, higher = more binding, comparable within an allelic series)
- binding signal (HOXA4 [5]): 9.83 upbm affinity estimate (log intensity, higher = more binding, comparable within an allelic series)
- binding signal (NKX2-6): 9.6 upbm affinity estimate (log intensity, higher = more binding, comparable within an allelic series)
- binding signal (HOXA4 [3]): 9.78 upbm affinity estimate (log intensity, higher = more binding, comparable within an allelic series)
- binding signal (HOXA4 [10]): 9.93 upbm affinity estimate (log intensity, higher = more binding, comparable within an allelic series)

Sequence: CCCCCGGC
- binding signal (HOXA4 [1]): 9.54 upbm affinity estimate (log intensity, higher = more binding, comparable within an allelic series)
- binding signal (HOXA4 [5]): 9.54 upbm affinity estimate (log intensity, higher = more binding, comparable within an allelic series)
- binding signal (ALX3 [6]): 7.57 upbm affinity estimate (log intensity, higher = more binding, comparable within an allelic series)
- binding signal (HOXA4 [3]): 9.88 upbm affinity estimate (log intensity, higher = more binding, comparable within an allelic series)
- binding signal (ALX3 [7]): 7.92 upbm affinity estimate (log intensity, higher = more binding, comparable within an allelic series)
- binding signal (ALX3 [8]): 7.56 upbm affinity estimate (log intensity, higher = more binding, comparable within an allelic series)
- binding signal (ALX3 [9]): 7.46 upbm affinity estimate (log intensity, higher = more binding, comparable within an allelic series)
- binding signal (HOXA4 [10]): 9.51 upbm affinity estimate (log intensity, higher = more binding, comparable within an allelic series)
- binding signal (ALX3 [11]): 7.52 upbm affinity estimate (log intensity, higher = more binding, comparable within an allelic series)

From article PMC11006913
